From PubChem BioAssay (NCI)
This is part of a sample that, as a whole, favours compounds with a hit. Of some 83,000 tested, about 20% had one in any assay.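 A percent growth of 40 corresponds to 60% growth inhibition; 0 means no net growth; -100 means all cells died. Active threshold: below 10.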 Unmarked numbers belong to inactive results. The source made the active and inactive calls.

Experiments:
Experiment in all cases: NCI-60 one-dose screen, 48 h (100 = growth as untreated, 0 = no growth, -100 = all killed)
[1] = tested on: SR leukemia; conditions: 10 µM unless noted
[2] = tested on: RPMI-8226 leukemia; conditions: 10 µM unless noted
[3] = tested on: OVCAR-8 ovarian; conditions: 10 µM unless noted
[4] = tested on: OVCAR-5 ovarian; conditions: 10 µM unless noted
[5] = tested on: OVCAR-4 ovarian; conditions: 10 µM
[6] = tested on: SK-OV-3 ovarian; conditions: 10 µM unless noted
[7] = tested on: IGROV1 ovarian; conditions: 10 µM unless noted
[8] = tested on: OVCAR-3 ovarian; conditions: 10 µM unless noted
[9] = tested on: HS 578T breast; conditions: 10 µM unless noted
[10] = tested on: NCI/ADR-RES ovarian; conditions: 10 µM unless noted
[11] = tested on: BT-549 breast; conditions: 10 µM unless noted
[12] = tested on: MDA-MB-435 melanoma; conditions: 10 µM unless noted
[13] = tested on: SW-620 colon; conditions: 10 µM unless noted
[14] = tested on: MCF7 breast; conditions: 10 µM unless noted
[15] = tested on: HCT-116 colon; conditions: 10 µM unless noted
[16] = tested on: HCC-2998 colon; conditions: 10 µM unless noted
[17] = tested on: KM12 colon; conditions: 10 µM unless noted
[18] = tested on: T-47D breast; conditions: 10 µM unless noted

In the case of `Cc1cc(C)nc(SCC(=O)Nc2cccc(N=Cc3ccccc3O)c2)n1`, the growth [1] is reported as 109%, the growth [2] is reported as 96.9% and the growth [3] is reported as 103%. It also gave a growth [4] of 100%, a growth [5] of 86.1% and a growth [6] of 94.5%. It also gave a growth [7] of 108%, a growth [8] of 105% and a growth [9] of 97.2%. The growth [10] was 100%, the growth [11] was 92.9% and the growth [12] was 99.2%. It also gave a growth [13] of 99.1%, a growth [14] of 94.3% and a growth [15] of 97.3%. It also gave a growth [16] of 121% and a growth [17] of 107%.
In the case of `N#Cc1c(N2CCOCC2)nc(=S)[nH]c1-c1ccco1`, the growth [1] is reported as 17.8%, the growth [2] is reported as 43% and the growth [3] is reported as 80.3%. The growth [4] was 69%, the growth [5] was 66.2% and the growth [6] was 55%. The growth [7] was 20.7%, the growth [8] was 64.7% and the growth [10] was 40.2%. The growth [18] was 18.9%, the growth [11] was 60.4% and the growth [12] was 86.3%. For the same compound, the growth [13] was 83.8%, the growth [14] was 26.7% and the growth [15] was 82.4%. For the same compound, the growth [16] was -21% (active) and the growth [17] was 65.3%.
For `CCCC[C@@H](C=O)NC(=O)[C@H](CC(C)C)NC(=O)[C@H](CC(C)C)NC(=O)OCc1ccccc1`, the growth [1] was -24.4% (active), the growth [2] was -10.2% (active) and the growth [3] was 18.8%. For the same compound, the growth [4] was -34.5% (active), the growth [5] was 10.8% and the growth [6] was 38.2%. For the same compound, the growth [7] was 8.93% (active), the growth [8] was -29.1% (active) and the growth [10] was -2.88% (active). For the same compound, the growth [18] was -42.7% (active), the growth [11] was -70.3% (active) and the growth [12] was -4.11% (active). For the same compound, the growth [13] was -34.6% (active), the growth [14] was 0.513% (active) and the growth [15] was -58.5% (active). For the same compound, the growth [16] was -74.1% (active) and the growth [17] was -51.4% (active).
`CCCCC1COc2cccc3c2N1C=C/C3=C\C(=O)n1ccc2ccccc21` (stereo unspecified) gave a growth [1] of 16.5%, a growth [2] of 65.7% and a growth [3] of 91.8%. The growth [4] was 94.5%, the growth [5] was 65.2% and the growth [6] was 77.1%. It also gave a growth [7] of 70.2%, a growth [8] of 68.4% and a growth [9] of 88%. For the same compound, the growth [10] was 67.2%, the growth [11] was 89.9% and the growth [12] was -16.4% (active). It also gave a growth [13] of 46.4%, a growth [14] of 48.6% and a growth [15] of 58.3%. The growth [16] was 101% and the growth [17] was 68.2%.
For `CC(C)CCSC1=CC(=O)c2ccccc2C1=O`, the growth [1] was 6.01% (active), the growth [2] was -62.3% (active) and the growth [3] was 56.4%. For the same compound, the growth [4] was 112%, the growth [5] was -50.6% (active) and the growth [6] was 104%. For the same compound, the growth [7] was -35.3% (active), the growth [8] was -57.5% (active) and the growth [9] was 74%. The growth [10] was 76.3%, the growth [13] was -16.7% (active) and the growth [14] was 42.5%. The growth [15] was -100% (active), the growth [16] was 100% and the growth [17] was 92.1%.
`Cc1ccccc1OC(=O)c1cccc(Cl)c1` was tested, and the growth [1] was 97.3%, the growth [2] was 98.8% and the growth [3] was 112%. It also gave a growth [4] of 104%, a growth [5] of 112% and a growth [6] of 137%. For the same compound, the growth [7] was 104%, the growth [8] was 109% and the growth [10] was 108%. It also gave a growth [18] of 142%, a growth [11] of 107% and a growth [12] of 113%. The growth [13] was 101%, the growth [14] was 108% and the growth [15] was 103%. For the same compound, the growth [16] was 99.8% and the growth [17] was 101%.
`C=CCCCCCCCCC(=O)OC(C)C` was tested, and the growth [1] was 89%, the growth [2] was 99.7% and the growth [3] was 104%. The growth [4] was 99.2%, the growth [5] was 112% and the growth [6] was 102%. It also gave a growth [7] of 109%, a growth [8] of 105% and a growth [9] of 93.9%. For the same compound, the growth [10] was 102%, the growth [11] was 108% and the growth [12] was 111%. For the same compound, the growth [13] was 96.5%, the growth [14] was 98.2% and the growth [15] was 97.7%. It also gave a growth [16] of 112% and a growth [17] of 95.3%.
In the case of `CCCCCCCCCN(CCCCCCCCC)C(C)C(=O)c1ccc2cc(Br)c3ccccc3c2c1` (stereo unspecified), the growth [1] is reported as 7.35% (active), the growth [2] is reported as 68.7% and the growth [3] is reported as 94%. For the same compound, the growth [4] was 80.4%, the growth [5] was 85.7% and the growth [6] was 90.8%. It also gave a growth [7] of 75.7%, a growth [8] of 89.1% and a growth [10] of 84.9%. It also gave a growth [18] of 79.8%, a growth [11] of 101% and a growth [12] of 76.5%. The growth [13] was 67%, the growth [14] was 97.7% and the growth [15] was 73.5%. The growth [16] was 47.7% and the growth [17] was 81.4%.
In the case of `O=C1Cc2c(sc3c(F)cccc23)C(c2ccccc2[N+](=O)[O-])N1` (stereo unspecified), the growth [1] is reported as 99.4%, the growth [2] is reported as 95.4% and the growth [3] is reported as 107%. It also gave a growth [4] of 108%, a growth [5] of 93% and a growth [6] of 93.1%. It also gave a growth [7] of 63.5%, a growth [8] of 97.9% and a growth [10] of 106%. It also gave a growth [18] of 78.6%, a growth [11] of 99.6% and a growth [12] of 108%. It also gave a growth [13] of 79.3%, a growth [14] of 81.4% and a growth [15] of 85.9%. It also gave a growth [16] of 119% and a growth [17] of 100%.
